This is part of a sample that, as a whole, favours compounds with a hit. Of some 83,000 tested, about 20% had one in any assay.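 How to read the values: 0–100, growth inhibition (40 = 60% inhibited); 0, no net growth; -100 to 0, cell death (-40 = 40% of starting cells died; -100 = all dead).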 Unmarked numbers belong to inactive results. Active and inactive are the calls of the source. How the source made its calls: active means growth percent below 10; inactive means the rest.
Columns and labels:
Test in all cases: NCI-60 one-dose screen, 48 h (100 = growth as untreated, 0 = no growth, -100 = all killed)
Conditions in all cases: 10 µM unless noted
DU-145 prostate = system: DU-145 prostate
K-562 leukemia = system: K-562 leukemia
MALME-3M melanoma = system: MALME-3M melanoma
MDA-MB-231 breast = system: MDA-MB-231 breast
RXF 393 renal = system: RXF 393 renal
SF-268 CNS = system: SF-268 CNS
SF-295 CNS = system: SF-295 CNS
SF-539 CNS = system: SF-539 CNS
UACC-257 melanoma = system: UACC-257 melanoma
M14 melanoma = system: M14 melanoma
HCT-15 colon = system: HCT-15 colon
HT29 colon = system: HT29 colon
SNB-75 CNS = system: SNB-75 CNS
SNB-19 CNS = system: SNB-19 CNS
U251 CNS = system: U251 CNS
PC-3 prostate = system: PC-3 prostate
SK-MEL-5 melanoma = system: SK-MEL-5 melanoma
UACC-62 melanoma = system: UACC-62 melanoma
LOX IMVI melanoma = system: LOX IMVI melanoma

| Compound | growth (DU-145 prostate) | growth (K-562 leukemia) | growth (MALME-3M melanoma) | growth (MDA-MB-231 breast) | growth (RXF 393 renal) | growth (SF-268 CNS) | growth (SF-295 CNS) | growth (SF-539 CNS) | growth (UACC-257 melanoma) | growth (M14 melanoma) | growth (HCT-15 colon) | growth (HT29 colon) | growth (SNB-75 CNS) | growth (SNB-19 CNS) | growth (U251 CNS) | growth (PC-3 prostate) | growth (SK-MEL-5 melanoma) | growth (UACC-62 melanoma) | growth (LOX IMVI melanoma) |
| --- | --- | --- | --- | --- | --- | --- | --- | --- | --- | --- | --- | --- | --- | --- | --- | --- | --- | --- | --- |
| COc1ccc(NC(=O)c2ccc(C(F)(F)F)nc2Nc2ccc(Cl)cc2C)cc1Cl | 9.29% (active) | 16.4% | 34.8% | 7.34% (active) | 42.5% | 38.2% | 3.72% (active) | 50.3% | 22% | 34.2% | 22.4% | 26.6% | 35% | 30% | 20.3% | 10.2% | 28.2% | 15.3% | 13.4% |
| CC[C@H](Nc1nc(C)nc(N)c1C#N)c1nc2cccc(NCc3ccc(C(=O)NO)cc3)c2c(=O)n1-c1ccccc1 | 11.2% | 2.24% (active) | 2.94% (active) | 14.7% | -27.2% (active) | 12.3% | 21.5% | 14.6% | -3.98% (active) | 8.71% (active) | 21% | 14.8% | 7.85% (active) | 17.6% | 1.03% (active) | 8.89% (active) | -20.4% (active) | 4.19% (active) | -59.6% (active) |
| CC(=O)N(C)c1ccc(Nc2cc(C)[nH]c3ccc4ncnc4c23)cc1 | 46.5% | 29.5% | 82.4% | 87.7% | 41.7% | 55% | 76.5% | 40.7% | 48.2% | 76.9% | 82.5% | 48% | 55% | 58.7% | 49.9% | 50.5% | 51.4% | 62.7% | 36.1% |
| COc1cccc2nc(Nc3cccc(NC(=O)c4cc(N5CCOCC5)cc(C(F)(F)F)c4)c3)ccc12 | 59.9% | 45% | 91.3% | 93.3% | 51.4% | 59.9% | 58.4% | 82% | 57.1% | 52.5% | 48.2% | 43.4% | 50.1% | 74.6% | 50.6% | 36.8% | 42.7% | 71.4% | 56% |
| CN1CCN(Cc2ccc(NC(=O)c3cncc(C#Cc4ccc(N)nc4)c3)cc2C(F)(F)F)CC1 | 21.4% | 1.27% (active) | -70.3% (active) | -46.3% (active) | -6.03% (active) | 15.8% | 11.5% | -39.8% (active) | 11.8% | -37% (active) | 7.71% (active) | 3.36% (active) | 4.55% (active) | 37.2% | 14.9% | 15.6% | -5.69% (active) | -5.85% (active) | -25.8% (active) |
| CC[C@H](Nc1nc(N)nc(N)c1Cl)c1nc2cccc(NCc3ccc(C(=O)NO)cc3)c2c(=O)n1-c1ccccc1 | -0.88% (active) | 3.11% (active) | 20.2% | -10.8% (active) | -52.5% (active) | 4.81% (active) | 13.2% | -74.2% (active) | -0.0784% (active) | -13% (active) | 40.9% | 6.69% (active) | -3.96% (active) | 7.79% (active) | -65.6% (active) | -57.2% (active) | -26.3% (active) | -56.8% (active) | -86.2% (active) |
| F | 49.5% [6.87 mM] | 60.9% [6.87 mM] | -28.9% [6.87 mM] (active) | 5.12% [6.87 mM] (active) | 23.9% [6.87 mM] | 40.9% [6.87 mM] | 2.46% [6.87 mM] (active) | -13% [6.87 mM] (active) | 0.483% [6.87 mM] (active) | -23.4% [6.87 mM] (active) | 57.4% [6.87 mM] | 1.64% [6.87 mM] (active) | 11.4% [6.87 mM] | 41.2% [6.87 mM] | 17% [6.87 mM] | 33% [6.87 mM] | -66.1% [6.87 mM] (active) | -74.4% [6.87 mM] (active) | 1.06% [6.87 mM] (active) |
| COc1cc(C)c2c(=O)c3c(oc2c1)C(=O)c1c(O)c(OC)cc(O)c1C3=O | 26.8% | -23.8% (active) | -23.8% (active) | -0.877% (active) | 13.1% | 21.5% | 25.7% | 5.8% (active) | 54% | 19.3% | 5.54% (active) | 68.1% | -13.2% (active) | 20.2% | 10.8% | -8.33% (active) | -43.8% (active) | 22.5% | 3.56% (active) |
